Test systems include SR leukemia; OVCAR-8 ovarian; OVCAR-5 ovarian; OVCAR-4 ovarian; SK-OV-3 ovarian; IGROV1 ovarian; OVCAR-3 ovarian; HS 578T breast; NCI/ADR-RES ovarian; T-47D breast; BT-549 breast; MDA-MB-435 melanoma; SW-620 colon; MCF7 breast; HCT-116 colon; HCC-2998 colon; KM12 colon; RPMI-8226 leukemia.
Assay in all cases: NCI-60 one-dose screen, 48 h (100 = growth as untreated, 0 = no growth, -100 = all killed)
What all share (settings): 10 µM unless noted

Molecules are shown by their SMILES. This is part of a sample that, as a whole, favours compounds with a hit. Of some 83,000 tested, about 20% had one in any assay.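 Interpretation: 100, growth as untreated; towards 0, rising growth inhibition; 0, no net growth; 0 to -100, cell death. Compounds scoring below 10 were considered active.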 A number with no mark means an inactive call. Calls of active or inactive are those of the source.

In the case of `CCOC(=O)C1=C(C)Nc2nc3ccccc3n2C1c1cccc(Br)c1` (configuration not stated), the growth with SR leukemia was 25.4%; in the test on OVCAR-8 ovarian, 96%; in the test with OVCAR-5 ovarian, 97.1%; in the test on OVCAR-4 ovarian, 88.9%; in the test with SK-OV-3 ovarian, 93.6%; in the test on IGROV1 ovarian, 77.4%. Besides, the growth is 40.3% in the test on OVCAR-3 ovarian; 79.1% in the test with HS 578T breast; 59% with NCI/ADR-RES ovarian; 88.1% in the test with T-47D breast; 76.9% with BT-549 breast; 7.44% (active) in the test with MDA-MB-435 melanoma. In addition, the growth is 68.2% in the test on SW-620 colon; 38.3% with MCF7 breast; 81.4% with HCT-116 colon; 93.1% in the test with HCC-2998 colon; 65.6% in the test with KM12 colon.
For the compound `C#C[C@]1(O)CC[C@H]2[C@@H]3CC=C4c5sc(Nc6cc(OC)ccc6OC)nc5CC[C@]4(C)[C@H]3CC[C@@]21C`, the growth was 3.13% (active) in the test with SR leukemia; 40.1% with OVCAR-8 ovarian; 56.7% in the test with OVCAR-5 ovarian; 64.3% with OVCAR-4 ovarian; 5.82% (active) in the test with SK-OV-3 ovarian; 59.2% with OVCAR-3 ovarian. Moreover, the growth is -13.8% (active) with HS 578T breast; 55.6% in the test with NCI/ADR-RES ovarian; 22.8% in the test with T-47D breast; 30.2% in the test on BT-549 breast; 18.4% with SW-620 colon; -2.69% (active) with MCF7 breast. The growth in the test with HCT-116 colon was 19.3%; in the test with HCC-2998 colon, 62.4%; in the test on KM12 colon, 24.6%.
As to `Cc1nn(-c2ccc(Br)cc2)c2nc(CCl)[nH]c(=O)c12`, the growth with RPMI-8226 leukemia is -53.9% (active); with OVCAR-8 ovarian, 102%; with OVCAR-5 ovarian it was 102%; in the test on OVCAR-4 ovarian it was 116%; in the test with SK-OV-3 ovarian, 106%; in the test with IGROV1 ovarian it was 97.4%. The growth was 116% in the test with OVCAR-3 ovarian; 108% in the test with HS 578T breast; 104% in the test with NCI/ADR-RES ovarian; 91.5% in the test with T-47D breast; 101% in the test with BT-549 breast; 103% in the test with MDA-MB-435 melanoma. Further, the growth in the test with SW-620 colon is 110%; in the test on MCF7 breast, 82.3%; in the test on HCT-116 colon, 98.3%; with HCC-2998 colon, 105%; in the test on KM12 colon it was 83.6%.
For `C#C[C@]1(O)CC[C@H]2[C@@H]3CC=C4c5sc(-c6cccc(F)c6)nc5CC[C@]4(C)[C@H]3CC[C@@]21C`, the growth is 76.4% with SR leukemia; 96.8% in the test on OVCAR-8 ovarian; 83.2% in the test on OVCAR-5 ovarian; 110% with OVCAR-4 ovarian; 92.7% in the test on SK-OV-3 ovarian; 97.2% in the test on IGROV1 ovarian. In addition, the growth in the test with OVCAR-3 ovarian is 102%; in the test on HS 578T breast, 68.7%; in the test on NCI/ADR-RES ovarian, 89.1%; in the test with T-47D breast, 65.4%; in the test with BT-549 breast it was 96.3%; in the test on SW-620 colon, 89.7%. The growth in the test with MCF7 breast is 66.7%; in the test on HCT-116 colon, 80.6%; in the test with HCC-2998 colon, 85.2%; in the test with KM12 colon, 75.6%.
In the case of `O=C(Nc1cccc(-c2nc(-c3ccc(NC(=O)c4cccnc4)cc3Cl)no2)c1)Nc1ccc(NC(=O)C2CC2)c(C(F)(F)F)c1`, the growth in the test with SR leukemia is -14.4% (active); in the test on OVCAR-8 ovarian, -16.8% (active); in the test with OVCAR-5 ovarian, -65.6% (active); in the test with OVCAR-4 ovarian, -74.1% (active); with IGROV1 ovarian, -55.4% (active); with OVCAR-3 ovarian it was -74.7% (active). The growth in the test on HS 578T breast is -31% (active); in the test on NCI/ADR-RES ovarian, 64.1%; in the test on BT-549 breast, -39.5% (active); with SW-620 colon, -59.9% (active); with MCF7 breast it was -66.8% (active); in the test on HCT-116 colon, -52.8% (active). For the same compound, the growth in the test on HCC-2998 colon was -69.6% (active); in the test on KM12 colon, -63.9% (active).
Regarding `O=S(=O)(Nc1ccc(C2CC2)cc1)c1ccc(-c2cnc(C3CC3)o2)cc1`, the growth in the test on SR leukemia was 31.1%; with OVCAR-8 ovarian it was 80.2%; in the test on OVCAR-5 ovarian, 94.2%; in the test with OVCAR-4 ovarian it was 67.1%; with SK-OV-3 ovarian it was 87%; with IGROV1 ovarian, 58.2%. Further, the growth in the test on OVCAR-3 ovarian is 53.2%; in the test on HS 578T breast, 69%; in the test with NCI/ADR-RES ovarian it was 47.7%; in the test on T-47D breast, 51.5%; in the test on BT-549 breast it was 76.3%; in the test with SW-620 colon, 33.8%. The growth in the test with MCF7 breast is 33.3%; with HCT-116 colon it was 48.5%; in the test on HCC-2998 colon, 91.1%; in the test on KM12 colon it was 48.3%.
Turning to `CCCCCCNC(=O)Oc1ccc(/C(=C(/C)c2ccc(Cl)cc2)c2ccc(OCCN3CCCC3)cc2)cc1`, the growth in the test with RPMI-8226 leukemia was -35.8% (active); in the test on OVCAR-8 ovarian it was 56.8%; in the test on OVCAR-5 ovarian, 67.8%; with OVCAR-4 ovarian, 54.6%; in the test with SK-OV-3 ovarian, 78.8%; with IGROV1 ovarian, 32.6%. For the same compound, the growth with OVCAR-3 ovarian is 23.4%; with HS 578T breast, 61.1%; in the test with NCI/ADR-RES ovarian, 50.4%; in the test with T-47D breast it was 41%; in the test with BT-549 breast, 71.6%; with MDA-MB-435 melanoma, 51.6%. Besides, the growth in the test with SW-620 colon is -30.7% (active); with MCF7 breast, -41.8% (active); with HCT-116 colon, -43.9% (active); with HCC-2998 colon, 37.1%; with KM12 colon, 29.7%.
Turning to `CCN(CC)Cc1c(-c2cccc(OC(F)(F)F)c2)[nH]c2ccc(N3CCCC3)cc2c1=O`, the growth in the test on SR leukemia was 91.4%; in the test on OVCAR-8 ovarian, 96.2%; in the test on OVCAR-5 ovarian it was 92.5%; in the test on OVCAR-4 ovarian, 101%; with SK-OV-3 ovarian it was 111%; in the test on IGROV1 ovarian it was 79.6%. For the same compound, the growth is 104% with OVCAR-3 ovarian; 87.3% in the test on HS 578T breast; 92.5% in the test with NCI/ADR-RES ovarian; 103% with T-47D breast; 87.7% in the test on BT-549 breast; 92.3% in the test with SW-620 colon. The growth in the test on MCF7 breast is 78.4%; with HCT-116 colon it was 101%; in the test with KM12 colon, 95.9%.
